# Test results published in PubChem BioAssay (NCI).
# Compounds without any hit were thinned out: in the full panel of roughly 79,000, 15% have a hit. Unmarked numbers belong to inactive results. Active and inactive are the calls of the source. Cut-off read from the data, not from the text of the source: active = growth inhibition above about 70%; inactive = the rest.
# How the values were obtained:
# [1] = NCI Yeast Anticancer Drug Screen. Data for the mec2-1 strain (AID 157); settings: S. cerevisiae mec2-1 strain, active compounds read high
# Outline: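 Yeast mec2-1 mutant treated with compound. Readout: growth inhibition vs vehicle controls.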
# [2] = NCI Yeast Anticancer Drug Screen. Data for the rad14 strain (AID 159);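 note: 0% = growth of vehicle-treated control cultures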; settings: S. cerevisiae rad14 strain growth inhibition, active compounds read high
# Outline: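 Inhibition of growth is reported for a repair-deficient yeast mutant following compound treatment, calculated relative to cultures that received vehicle.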
# [3] = NCI Yeast Anticancer Drug Screen. Data for the sgs1 mgt1 strain (AID 161);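 note: 0% = growth of cultures given vehicle only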; settings: S. cerevisiae sgs1 mgt1 strain, active compounds read high
# Outline: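 Read-out: growth inhibition vs vehicle controls. Cells: mutant yeast strain deficient in DNA damage repair.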
# [4] = NCI Yeast Anticancer Drug Screen. Data for the CLN2oe strain (AID 163);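 note: 0% = growth of vehicle-only control cultures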; settings: S. cerevisiae CLN2oe strain, active compounds read high
# Outline: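 Read-out: yeast growth inhibition, expressed relative to vehicle-only controls. The strain bears an engineered cell-cycle alteration.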
# [5] = NCI Yeast Anticancer Drug Screen. Data for the cln2 rad14 strain (AID 165);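 note: 0% = growth equal to vehicle treated cultures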; settings: S. cerevisiae cln2 rad14 strain, active compounds read high
# Outline: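 cln2 rad14 yeast strain; compound exposure; growth inhibition read vs vehicle controls.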
# [6] = NCI Yeast Anticancer Drug Screen. Data for the bub3 strain (AID 167); settings: S. cerevisiae bub3 mutant strain, active compounds read high
# Outline: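 Mutant yeast screening strain plus compound; vehicle-treated cultures serve as the 0% inhibition reference.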
# [7] = NCI Yeast Anticancer Drug Screen. Data for the wt2 strain (AID 169); settings: S. cerevisiae wt2 strain growth inhibition, active compounds read high
# Outline: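 Read-out: growth inhibition versus vehicle-treated control cultures after compound exposure of the yeast strain.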
# [8] = NCI Yeast Anticancer Drug Screen. Data for the mlh1 strain (AID 171);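 note: 0% = growth of vehicle-treated control cultures of the same strain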; settings: S. cerevisiae mlh1 strain growth inhibition, active compounds read high
# Outline: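 Read-out: growth inhibition versus vehicle controls. Strain: engineered yeast with a defined DNA repair or cell cycle defect, compound-treated.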
# [9] = NCI Yeast Anticancer Drug Screen. Data for the sgs1 strain (AID 173);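 note: 0% = growth of vehicle-only control cultures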; settings: S. cerevisiae sgs1 mutant, active compounds read high
# Outline: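 Read-out: yeast growth inhibition relative to vehicle controls, following compound exposure of a strain with a defined DNA repair/cell cycle alteration.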
# [10] = NCI Yeast Anticancer Drug Screen. Data for the mlh1 rad18 strain (AID 175); settings: S. cerevisiae mlh1 rad18 strain growth inhibition, active compounds read high
# Outline: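 Yeast w/ defined DNA-repair lesions; compound exposure; growth vs vehicle controls → % inhibition.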
# [11] = NCI Yeast Anticancer Drug Screen. Data for the rad18 strain (AID 177); settings: S. cerevisiae rad18 mutant growth inhibition, active compounds read high
# Outline: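 Readout: growth inhibition vs vehicle controls. Cells: genetically altered yeast strain, DNA repair defect.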
# [12] = NCI Yeast Anticancer Drug Screen. Data for the rad52 strain (AID 147);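 note: 0% = growth of vehicle-treated control cultures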; settings: S. cerevisiae rad52 mutant growth inhibition, active compounds read high
# Outline: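 Read-out: growth inhibition versus vehicle-treated controls. Cells were a DNA repair-deficient yeast strain treated with compounds.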
# [13] = NCI Yeast Anticancer Drug Screen. Data for the wt1 strain (AID 149);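 note: 0% = growth of vehicle-treated wt1 cultures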; settings: S. cerevisiae wt1 strain (SPY 50644) growth inhibition, active compounds read high
# Outline: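 Each compound is tested on wt1 yeast and the loss of growth versus vehicle gives the inhibition value.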
# [14] = NCI Yeast Anticancer Drug Screen. Data for the rad50EPP+ strain (AID 151);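 note: 0% = growth of vehicle-treated control cultures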; settings: S. cerevisiae rad50 mutant strain, active compounds read high
# Outline: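 Growth inhibition read against vehicle controls in rad50EPP+ yeast, a strain altered in DNA damage repair, after compound exposure.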
# [15] = NCI Yeast Anticancer Drug Screen. Data for the mgt1 strain (AID 153); settings: S. cerevisiae mgt1 mutant growth inhibition, active compounds read high
# Outline: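 mgt1 yeast grown with test compound; read-out is growth inhibition versus vehicle-treated cultures.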
# [16] = NCI Yeast Anticancer Drug Screen. Data for the rad50 strain (AID 155);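 note: 0% = growth of vehicle-only cultures of the same strain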; settings: S. cerevisiae rad50 strain growth inhibition, active compounds read high
# Outline: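 Vehicle-treated cultures provide the reference for the growth inhibition reported for compound-exposed, repair-deficient yeast.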
# [17] = at 5.0 µM (retest, dose inferred, filed as 0.5)
# [18] = at 50.0 µM (retest, dose inferred, filed as 5.0)
smiles,measurement,setting,value
COc1cc(C2C3=C(COC3=O)Oc3cc4c(cc32)OCO4)cc(OC)c1O (stereo unspecified),growth inhibition,[1]; [17],-24%
same,growth inhibition,[1]; at 11.0 µM,18%
same,growth inhibition,[1]; at 33.0 µM,25%
same,growth inhibition,[1]; [18],39%
same,growth inhibition,[1]; at 50.0 µM,59.1%
same,growth inhibition,[1]; at 100.0 µM,29%
same,growth inhibition,[2]; at 1.2 µM,5%
same,growth inhibition,[2]; at 3.7 µM,5%
same,growth inhibition,[2]; at 11.0 µM,16%
same,growth inhibition,[2]; at 33.0 µM,12%
same,growth inhibition,[2]; at 100.0 µM,15%
same,growth inhibition,[3]; [17],-3%
same,growth inhibition,[3]; [18],47%
same,growth inhibition,[3]; at 50.0 µM,36.7%
same,growth inhibition,[4]; at 1.2 µM,0%
same,growth inhibition,[4]; at 3.7 µM,-3%
same,growth inhibition,[4]; at 11.0 µM,5%
same,growth inhibition,[4]; at 33.0 µM,17%
same,growth inhibition,[4]; at 100.0 µM,21%
same,growth inhibition,[5]; [17],8%
same,growth inhibition,[5]; [18],51%
same,growth inhibition,[5]; at 50.0 µM,55.1%
same,growth inhibition,[6]; at 1.2 µM,1%
same,growth inhibition,[6]; at 3.7 µM,-1%
same,growth inhibition,[6]; [17],-18%
same,growth inhibition,[6]; at 11.0 µM,14%
same,growth inhibition,[6]; at 33.0 µM,10%
same,growth inhibition,[6]; [18],9%
same,growth inhibition,[6]; at 50.0 µM,23.3%
same,growth inhibition,[6]; at 100.0 µM,13%
same,growth inhibition,[7]; at 1.2 µM,2%
same,growth inhibition,[7]; at 3.7 µM,1%
same,growth inhibition,[7]; at 11.0 µM,5%
same,growth inhibition,[7]; at 33.0 µM,6%
same,growth inhibition,[7]; at 100.0 µM,8%
same,growth inhibition,[8]; at 1.2 µM,3%
same,growth inhibition,[8]; at 3.7 µM,0%
same,growth inhibition,[8]; at 11.0 µM,8%
same,growth inhibition,[8]; at 33.0 µM,10%
same,growth inhibition,[8]; at 100.0 µM,10%
same,growth inhibition,[9]; at 1.2 µM,13%
same,growth inhibition,[9]; at 3.7 µM,10%
same,growth inhibition,[9]; at 11.0 µM,22%
same,growth inhibition,[9]; at 33.0 µM,26%
same,growth inhibition,[9]; at 100.0 µM,28%
same,growth inhibition,[10]; [17],-10%
same,growth inhibition,[10]; [18],58%
same,growth inhibition,[10]; at 50.0 µM,72.7% (active)
same,growth inhibition,[11]; at 1.2 µM,11%
same,growth inhibition,[11]; at 3.7 µM,11%
same,growth inhibition,[11]; at 11.0 µM,19%
same,growth inhibition,[11]; at 33.0 µM,9%
same,growth inhibition,[11]; at 100.0 µM,24%
O=C1Oc2ccccc2C(=O)/C1=C/N1C(=O)N/C(=C\c2ccccc2Br)C1=O,growth inhibition,[12]; at 1.2 µM,1%
same,growth inhibition,[12]; at 3.7 µM,4%
same,growth inhibition,[12]; at 11.0 µM,13%
same,growth inhibition,[12]; at 33.0 µM,43%
same,growth inhibition,[12]; at 100.0 µM,91% (active)
same,growth inhibition,[13]; at 1.2 µM,4%
same,growth inhibition,[13]; at 3.7 µM,7%
same,growth inhibition,[13]; at 11.0 µM,8%
same,growth inhibition,[13]; at 33.0 µM,18%
same,growth inhibition,[13]; at 100.0 µM,55%
same,growth inhibition,[14]; at 1.2 µM,-2%
same,growth inhibition,[14]; at 3.7 µM,1%
same,growth inhibition,[14]; at 11.0 µM,6%
same,growth inhibition,[14]; at 33.0 µM,21%
same,growth inhibition,[14]; at 100.0 µM,57%
same,growth inhibition,[15]; at 1.2 µM,0%
same,growth inhibition,[15]; at 3.7 µM,1%
same,growth inhibition,[15]; at 11.0 µM,7%
same,growth inhibition,[15]; at 33.0 µM,25%
same,growth inhibition,[15]; at 100.0 µM,96% (active)
same,growth inhibition,[16]; at 1.2 µM,-2%
same,growth inhibition,[16]; at 3.7 µM,-11%
same,growth inhibition,[16]; [17],-6%
same,growth inhibition,[16]; at 11.0 µM,-3%
same,growth inhibition,[16]; at 33.0 µM,40%
same,growth inhibition,[16]; [18],54%
same,growth inhibition,[16]; at 50.0 µM,91.9% (active)
same,growth inhibition,[16]; at 100.0 µM,95% (active)
same,growth inhibition,[1]; at 1.2 µM,1%
same,growth inhibition,[1]; at 3.7 µM,1%
same,growth inhibition,[1]; [17],-15%
same,growth inhibition,[1]; at 11.0 µM,7%
same,growth inhibition,[1]; at 33.0 µM,27%
same,growth inhibition,[1]; [18],5%
same,growth inhibition,[1]; at 50.0 µM,56.1%
same,growth inhibition,[1]; at 100.0 µM,86% (active)
same,growth inhibition,[2]; at 1.2 µM,1%
same,growth inhibition,[2]; at 3.7 µM,2%
same,growth inhibition,[2]; at 11.0 µM,13%
same,growth inhibition,[2]; at 33.0 µM,59%
same,growth inhibition,[2]; at 100.0 µM,97% (active)
same,growth inhibition,[3]; [17],-3%
same,growth inhibition,[3]; [18],17%
same,growth inhibition,[3]; at 50.0 µM,89.7% (active)
same,growth inhibition,[4]; at 1.2 µM,-3%
same,growth inhibition,[4]; at 3.7 µM,4%
same,growth inhibition,[4]; at 11.0 µM,14%
same,growth inhibition,[4]; at 33.0 µM,33%
same,growth inhibition,[4]; at 100.0 µM,56%
same,growth inhibition,[5]; [17],15%
same,growth inhibition,[5]; [18],13%
same,growth inhibition,[5]; at 50.0 µM,39.5%
same,growth inhibition,[6]; at 1.2 µM,0%
same,growth inhibition,[6]; at 3.7 µM,-1%
same,growth inhibition,[6]; [17],7%
same,growth inhibition,[6]; at 11.0 µM,6%
same,growth inhibition,[6]; at 33.0 µM,29%
same,growth inhibition,[6]; [18],33%
same,growth inhibition,[6]; at 50.0 µM,94.5% (active)
same,growth inhibition,[6]; at 100.0 µM,83% (active)
same,growth inhibition,[7]; at 1.2 µM,1%
same,growth inhibition,[7]; at 3.7 µM,2%
same,growth inhibition,[7]; at 11.0 µM,6%
same,growth inhibition,[7]; at 33.0 µM,33%
same,growth inhibition,[7]; at 100.0 µM,96% (active)
same,growth inhibition,[8]; at 1.2 µM,0%
same,growth inhibition,[8]; at 3.7 µM,5%
same,growth inhibition,[8]; at 11.0 µM,12%
same,growth inhibition,[8]; at 33.0 µM,43%
same,growth inhibition,[8]; at 100.0 µM,97% (active)
same,growth inhibition,[9]; at 1.2 µM,2%
same,growth inhibition,[9]; at 3.7 µM,5%
same,growth inhibition,[9]; at 11.0 µM,14%
same,growth inhibition,[9]; at 33.0 µM,54%
same,growth inhibition,[9]; at 100.0 µM,96% (active)
same,growth inhibition,[10]; [17],4%
same,growth inhibition,[10]; [18],52%
same,growth inhibition,[10]; at 50.0 µM,95.5% (active)
same,growth inhibition,[11]; at 1.2 µM,-1%
same,growth inhibition,[11]; at 3.7 µM,1%
same,growth inhibition,[11]; at 11.0 µM,6%
same,growth inhibition,[11]; at 33.0 µM,51%
same,growth inhibition,[11]; at 100.0 µM,94% (active)
